# Measurements taken from PubChem BioAssay (NCI).
# This is part of a sample that, as a whole, favours compounds with a hit. Of some 79,000 tested, about 15% had one in any assay. A number with no mark means an inactive call. Active and inactive are the calls of the source. Rule as the data show it: active = growth inhibition above about 70%; inactive = the rest.
# How the values were obtained:
# [1] = NCI Yeast Anticancer Drug Screen. Data for the rad52 strain (AID 147);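 also: 0% = growth of vehicle-treated control cultures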; details: S. cerevisiae rad52 mutant growth inhibition, hits give high values
# Method in brief: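 Inhibition of yeast growth, referenced to vehicle controls, was the measured output for a strain with defective DNA damage repair.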
# [2] = NCI Yeast Anticancer Drug Screen. Data for the wt1 strain (AID 149);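 also: 0% = growth of vehicle-treated wt1 cultures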; details: S. cerevisiae wt1 strain (SPY 50644) growth inhibition, hits give high values
# Method in brief: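 Using yeast strain wt1, compound-induced growth inhibition was determined against vehicle-treated cultures.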
# [3] = NCI Yeast Anticancer Drug Screen. Data for the rad50EPP+ strain (AID 151);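 also: 0% = growth of vehicle-treated control cultures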; details: S. cerevisiae rad50 mutant strain, hits give high values
# Method in brief: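 Genetically defined yeast (rad50EPP+, DNA damage repair alteration) is grown with compound, and inhibition of growth is expressed relative to vehicle-treated controls.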
# [4] = NCI Yeast Anticancer Drug Screen. Data for the mgt1 strain (AID 153); details: S. cerevisiae mgt1 mutant growth inhibition, hits give high values
# Method in brief: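 In the mgt1 strain, test compounds were added and growth inhibition was determined relative to vehicle-treated controls.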
# [5] = NCI Yeast Anticancer Drug Screen. Data for the rad50 strain (AID 155);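 also: 0% = growth of vehicle-only cultures of the same strain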; details: S. cerevisiae rad50 strain growth inhibition, hits give high values
# Method in brief: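 Relative growth inhibition (compound vs vehicle) was measured in yeast with a defined repair-gene alteration.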
# [6] = NCI Yeast Anticancer Drug Screen. Data for the mec2-1 strain (AID 157); details: S. cerevisiae mec2-1 strain, hits give high values
# Method in brief: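 Each compound was tested on mec2-1 yeast, a strain altered in DNA damage repair or cell cycle control. Growth inhibition is reported relative to vehicle.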
# [7] = NCI Yeast Anticancer Drug Screen. Data for the rad14 strain (AID 159);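 also: 0% = growth of vehicle-treated control cultures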; details: S. cerevisiae rad14 strain growth inhibition, hits give high values
# Method in brief: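 Screen for anticancer potential: a yeast strain altered in DNA damage repair is grown with compound, and reduced growth is quantified against vehicle controls.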
# [8] = NCI Yeast Anticancer Drug Screen. Data for the sgs1 mgt1 strain (AID 161);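 also: 0% = growth of cultures given vehicle only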; details: S. cerevisiae sgs1 mgt1 strain, hits give high values
# Method in brief: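 Read-out: growth inhibition vs vehicle controls. Cells: mutant yeast strain deficient in DNA damage repair.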
# [9] = NCI Yeast Anticancer Drug Screen. Data for the cln2 rad14 strain (AID 165);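 also: 0% = growth equal to vehicle treated cultures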; details: S. cerevisiae cln2 rad14 strain, hits give high values
# Method in brief: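 Test compounds were added to cln2 rad14 yeast cultures; inhibition of growth was then determined by comparison with vehicle treatment.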
# [10] = NCI Yeast Anticancer Drug Screen. Data for the bub3 strain (AID 167); details: S. cerevisiae bub3 mutant strain, hits give high values
# Method in brief: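 Screening used yeast with an engineered genetic alteration affecting cell cycle control. Compound-exposed cultures were compared with vehicle cultures, and reduced growth was taken as inhibition.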
# [11] = NCI Yeast Anticancer Drug Screen. Data for the wt2 strain (AID 169);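 also: 0% = growth of vehicle-treated yeast cultures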; details: S. cerevisiae wt2 strain growth inhibition, hits give high values
# Method in brief: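 The panel's yeast strains carry defined changes in DNA repair or cell cycle genes. Each strain is grown with compound, and growth loss is scored relative to vehicle.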
# [12] = NCI Yeast Anticancer Drug Screen. Data for the mlh1 strain (AID 171);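 also: 0% = growth of vehicle-treated control cultures of the same strain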; details: S. cerevisiae mlh1 strain growth inhibition, hits give high values
# Method in brief: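 Inhibition values reflect reduced yeast growth in the presence of compound, referenced to vehicle controls, using a strain chosen for its alteration in DNA repair or cell cycle control.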
# [13] = NCI Yeast Anticancer Drug Screen. Data for the sgs1 strain (AID 173);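 also: 0% = growth of vehicle-only control cultures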; details: S. cerevisiae sgs1 mutant, hits give high values
# Method in brief: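 Vehicle-treated cultures served as reference for growth inhibition of a yeast strain altered in DNA damage repair or cell cycle control after compound exposure.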
# [14] = NCI Yeast Anticancer Drug Screen. Data for the mlh1 rad18 strain (AID 175); details: S. cerevisiae mlh1 rad18 strain growth inhibition, hits give high values
# Method in brief: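 Inhibition values reflect reduced growth of mutant yeast versus vehicle-treated controls following compound exposure; the mutations affect DNA damage repair.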
# [15] = NCI Yeast Anticancer Drug Screen. Data for the rad18 strain (AID 177); details: S. cerevisiae rad18 mutant growth inhibition, hits give high values
# Method in brief: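 Steps: expose repair-mutant yeast to compound; measure growth; express as inhibition relative to vehicle control.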
# [16] = NCI Yeast Anticancer Drug Screen. Data for the CLN2oe strain (AID 163);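 also: 0% = growth of vehicle-only control cultures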; details: S. cerevisiae CLN2oe strain, hits give high values
# Method in brief: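 First, the altered yeast strain was treated with each compound; second, its growth was measured; finally, inhibition was derived by comparison with vehicle controls.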
# [17] = at 5.0 µM (retest, dose inferred, filed as 0.5)
# [18] = at 50.0 µM (retest, dose inferred, filed as 5.0)
smiles,measurement,setting,value
CCOC(=O)Nc1ccc(C)c(NC(=O)OCC)c1,growth inhibition,[1]; at 1.2 µM,3%
same,growth inhibition,[1]; at 3.7 µM,8%
same,growth inhibition,[1]; at 11.0 µM,15%
same,growth inhibition,[1]; at 33.0 µM,21%
same,growth inhibition,[1]; at 100.0 µM,23%
same,growth inhibition,[2]; at 1.2 µM,6%
same,growth inhibition,[2]; at 3.7 µM,13%
same,growth inhibition,[2]; at 11.0 µM,12%
same,growth inhibition,[2]; at 33.0 µM,15%
same,growth inhibition,[2]; at 100.0 µM,17%
same,growth inhibition,[3]; at 1.2 µM,4%
same,growth inhibition,[3]; at 3.7 µM,8%
same,growth inhibition,[3]; at 11.0 µM,19%
same,growth inhibition,[3]; at 33.0 µM,34%
same,growth inhibition,[3]; at 100.0 µM,47%
same,growth inhibition,[4]; at 1.2 µM,3%
same,growth inhibition,[4]; at 3.7 µM,9%
same,growth inhibition,[4]; at 11.0 µM,12%
same,growth inhibition,[4]; at 33.0 µM,12%
same,growth inhibition,[4]; at 100.0 µM,16%
same,growth inhibition,[5]; at 1.2 µM,5%
same,growth inhibition,[5]; at 3.7 µM,6%
same,growth inhibition,[5]; [17],22%
same,growth inhibition,[5]; at 11.0 µM,16%
same,growth inhibition,[5]; at 33.0 µM,19%
same,growth inhibition,[5]; [18],80% (active)
same,growth inhibition,[5]; at 50.0 µM,-1.75%
same,growth inhibition,[5]; at 100.0 µM,26%
same,growth inhibition,[6]; at 1.2 µM,4%
same,growth inhibition,[6]; at 3.7 µM,8%
same,growth inhibition,[6]; [17],-2%
same,growth inhibition,[6]; at 11.0 µM,11%
same,growth inhibition,[6]; at 33.0 µM,19%
same,growth inhibition,[6]; [18],14%
same,growth inhibition,[6]; at 50.0 µM,6%
same,growth inhibition,[6]; at 100.0 µM,20%
same,growth inhibition,[7]; at 1.2 µM,3%
same,growth inhibition,[7]; at 3.7 µM,7%
same,growth inhibition,[7]; at 11.0 µM,10%
same,growth inhibition,[7]; at 33.0 µM,15%
same,growth inhibition,[7]; at 100.0 µM,21%
same,growth inhibition,[8]; [17],11%
same,growth inhibition,[8]; [18],57%
same,growth inhibition,[8]; at 50.0 µM,4.65%
same,growth inhibition,[9]; [17],11%
same,growth inhibition,[9]; [18],23%
same,growth inhibition,[9]; at 50.0 µM,-38.4%
same,growth inhibition,[10]; at 1.2 µM,2%
same,growth inhibition,[10]; at 3.7 µM,8%
same,growth inhibition,[10]; [17],35%
same,growth inhibition,[10]; at 11.0 µM,7%
same,growth inhibition,[10]; at 33.0 µM,13%
same,growth inhibition,[10]; [18],76% (active)
same,growth inhibition,[10]; at 50.0 µM,14.3%
same,growth inhibition,[10]; at 100.0 µM,13%
same,growth inhibition,[11]; at 1.2 µM,4%
same,growth inhibition,[11]; at 3.7 µM,8%
same,growth inhibition,[11]; at 11.0 µM,10%
same,growth inhibition,[11]; at 33.0 µM,14%
same,growth inhibition,[11]; at 100.0 µM,13%
same,growth inhibition,[12]; at 1.2 µM,3%
same,growth inhibition,[12]; at 3.7 µM,8%
same,growth inhibition,[12]; at 11.0 µM,14%
same,growth inhibition,[12]; at 33.0 µM,19%
same,growth inhibition,[12]; at 100.0 µM,23%
same,growth inhibition,[13]; at 1.2 µM,3%
same,growth inhibition,[13]; at 3.7 µM,6%
same,growth inhibition,[13]; at 11.0 µM,12%
same,growth inhibition,[13]; at 33.0 µM,20%
same,growth inhibition,[13]; at 100.0 µM,30%
same,growth inhibition,[14]; [17],34%
same,growth inhibition,[14]; [18],78% (active)
same,growth inhibition,[14]; at 50.0 µM,8.35%
same,growth inhibition,[15]; at 1.2 µM,8%
same,growth inhibition,[15]; at 3.7 µM,14%
same,growth inhibition,[15]; at 11.0 µM,30%
same,growth inhibition,[15]; at 33.0 µM,61%
same,growth inhibition,[15]; at 100.0 µM,82% (active)
Cc1cc2nc3ccccc3n2c2ccccc12,growth inhibition,[1]; at 1.2 µM,-33%
same,growth inhibition,[1]; at 3.7 µM,-33%
same,growth inhibition,[1]; at 11.0 µM,-56%
same,growth inhibition,[1]; at 33.0 µM,-11%
same,growth inhibition,[1]; at 100.0 µM,41%
same,growth inhibition,[2]; at 1.2 µM,-53%
same,growth inhibition,[2]; at 3.7 µM,-48%
same,growth inhibition,[2]; at 11.0 µM,-39%
same,growth inhibition,[2]; at 33.0 µM,-31%
same,growth inhibition,[2]; at 100.0 µM,-8%
same,growth inhibition,[3]; at 1.2 µM,-49%
same,growth inhibition,[3]; at 3.7 µM,-24%
same,growth inhibition,[3]; at 11.0 µM,-21%
same,growth inhibition,[3]; at 33.0 µM,28%
same,growth inhibition,[3]; at 100.0 µM,63%
same,growth inhibition,[4]; at 1.2 µM,-25%
same,growth inhibition,[4]; at 3.7 µM,4%
same,growth inhibition,[4]; at 11.0 µM,6%
same,growth inhibition,[4]; at 33.0 µM,37%
same,growth inhibition,[4]; at 100.0 µM,61%
same,growth inhibition,[5]; at 1.2 µM,2%
same,growth inhibition,[5]; at 3.7 µM,-7%
same,growth inhibition,[5]; [17],0%
same,growth inhibition,[5]; at 11.0 µM,5%
same,growth inhibition,[5]; at 33.0 µM,64%
same,growth inhibition,[5]; [18],86% (active)
same,growth inhibition,[5]; at 50.0 µM,41%
same,growth inhibition,[5]; at 100.0 µM,91% (active)
same,growth inhibition,[6]; at 1.2 µM,-45%
same,growth inhibition,[6]; at 3.7 µM,-45%
same,growth inhibition,[6]; [17],-11%
same,growth inhibition,[6]; at 11.0 µM,-41%
same,growth inhibition,[6]; at 33.0 µM,-30%
same,growth inhibition,[6]; [18],39%
same,growth inhibition,[6]; at 50.0 µM,56.1%
same,growth inhibition,[6]; at 100.0 µM,8%
same,growth inhibition,[7]; at 1.2 µM,-21%
same,growth inhibition,[7]; at 3.7 µM,-37%
same,growth inhibition,[7]; at 11.0 µM,-36%
same,growth inhibition,[7]; at 33.0 µM,-23%
same,growth inhibition,[7]; at 100.0 µM,35%
same,growth inhibition,[16]; at 1.2 µM,-32%
same,growth inhibition,[16]; at 3.7 µM,-24%
same,growth inhibition,[16]; at 11.0 µM,-30%
same,growth inhibition,[16]; at 33.0 µM,-7%
same,growth inhibition,[16]; at 100.0 µM,37%
same,growth inhibition,[9]; [17],2%
same,growth inhibition,[9]; [18],60%
same,growth inhibition,[9]; at 50.0 µM,52.6%
same,growth inhibition,[10]; at 1.2 µM,-15%
same,growth inhibition,[10]; at 3.7 µM,-7%
same,growth inhibition,[10]; [17],5%
same,growth inhibition,[10]; at 11.0 µM,-6%
same,growth inhibition,[10]; at 33.0 µM,5%
same,growth inhibition,[10]; [18],50%
same,growth inhibition,[10]; at 50.0 µM,69%
same,growth inhibition,[10]; at 100.0 µM,44%
same,growth inhibition,[11]; at 1.2 µM,-57%
same,growth inhibition,[11]; at 3.7 µM,-45%
same,growth inhibition,[11]; at 11.0 µM,-51%
same,growth inhibition,[11]; at 33.0 µM,-23%
same,growth inhibition,[11]; at 100.0 µM,45%
same,growth inhibition,[13]; at 1.2 µM,-43%
same,growth inhibition,[13]; at 3.7 µM,-35%
same,growth inhibition,[13]; at 11.0 µM,-40%
same,growth inhibition,[13]; at 33.0 µM,-29%
same,growth inhibition,[13]; at 100.0 µM,-13%
same,growth inhibition,[14]; [17],6%
same,growth inhibition,[14]; [18],78% (active)
same,growth inhibition,[14]; at 50.0 µM,65.9%
same,growth inhibition,[15]; at 1.2 µM,-24%
same,growth inhibition,[15]; at 3.7 µM,-23%
same,growth inhibition,[15]; at 11.0 µM,-10%
same,growth inhibition,[15]; at 33.0 µM,-8%
same,growth inhibition,[15]; at 100.0 µM,29%
